SMILES strings stand for the structures. Results filed as inconclusive are left out. Activity calls are given as the source filed them. Calls follow the shape of the dose curve; as a rule, active = well fitted curve in the direction sought with a large enough effect; inconclusive = small, poorly fitted or top-dose-only effect, or another doubt; inactive = no such curve, though single readings can be large; an effect the other way counts as inactive or inconclusive.

The values below come from PubChem BioAssay (NCATS).

The nature of test [1]: Quantitative High-Throughput drug screen in 47 multiple myeloma cell lines against the NCATS MIPE library collection: KHM11_PLB cell viability assay (AID 1918962). Also: nearly all actives have a fitted effect of over 35% in size. In a few lines:
(§1)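 Approved and investigational drugs from MIPE 4.0 were added by pin tool to 500 cells per well. After 48 hours at 37C, ATP-based CellTiter-Glo luminescence indicated remaining viability.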

Test [2] is described as follows: Quantitative High-Throughput drug screen in 47 multiple myeloma cell lines against the NCATS MIPE library collection: JIM3_ECACC cell viability assay (AID 1918963; also: nearly all actives have a fitted effect of over 35% in size). An outline of the steps:
as §1

The nature of test [3]: Quantitative High-Throughput drug screen in 47 multiple myeloma cell lines against the NCATS MIPE library collection: JIM1_ECACC cell viability assay (AID 1918964). An outline of the steps:
(§2)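 CellTiter-Glo ATP luminescence gave viability after 48 h compound treatment at 37C of 500 multiple myeloma cells per well. Normalisation used DMSO-only wells as 100% and media-only wells as 0% viability; primary qHTS of approved and investigational drugs.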

Test [4] is described as follows: Quantitative High-Throughput drug screen in 47 multiple myeloma cell lines against the NCATS MIPE library collection: INA6_PLB cell viability assay (AID 1918965; also: nearly all actives have a fitted effect of over 55% in size). In a few lines:
(§3)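 Inhibition of cell viability is measured here. Each line was plated at 500 cells per well, treated with MIPE 4.0 drugs, kept 48 hours at 37C, then assayed for ATP content by CellTiter-Glo luminescence.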

The nature of test [5]: Quantitative High-Throughput drug screen in 47 multiple myeloma cell lines against the NCATS MIPE library collection: KMS12BM_JCRB cell viability assay (AID 1918971). Also: nearly all actives have a fitted effect of over 35% in size. An outline of the steps: as §1
Test [6] can be described thus: Quantitative High-Throughput drug screen in 47 multiple myeloma cell lines against the NCATS MIPE library collection: KMS12PE_JCRB cell viability assay (AID 1918972). Also: nearly all actives have a fitted effect of over 30% in size. In a few lines: as §3
Test [7] can be described thus: Quantitative High-Throughput drug screen in 47 multiple myeloma cell lines against the NCATS MIPE library collection: KMS20_JCRB cell viability assay (AID 1918973). Also: nearly all actives have a fitted effect of over 45% in size. An outline of the steps:
as §2

Test [8] is described as follows: Quantitative High-Throughput drug screen in 47 multiple myeloma cell lines against the NCATS MIPE library collection: KMS26_JCRB cell viability assay (AID 1918975). Also: nearly all actives have a fitted effect of over 45% in size. In a few lines: as §1
The nature of test [9]: Quantitative High-Throughput drug screen in 47 multiple myeloma cell lines against the NCATS MIPE library collection: MMM1_PLB cell viability assay (AID 1918976). Also: nearly all actives have a fitted effect of over 35% in size. An outline of the steps:
(§4)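 ATP-based luminescence (CellTiter-Glo, 5 min RT incubation) quantified surviving cells following two days' treatment with MIPE 4.0 agents at 37 °C, 5% CO2.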

Test [10] in a line: Quantitative High-Throughput drug screen in 47 multiple myeloma cell lines against the NCATS MIPE library collection: NCIH929_DSMZ cell viability assay (AID 1918978). Also: nearly all actives have a fitted effect of over 35% in size. In a few lines: as §4
Test [11] is described as follows: Quantitative High-Throughput drug screen in 47 multiple myeloma cell lines against the NCATS MIPE library collection: OCIMY1_PLB cell viability assay (AID 1918979). Also: nearly all actives have a fitted effect of over 35% in size. An outline of the steps:
as §4

A short description of test [12]: Quantitative High-Throughput drug screen in 47 multiple myeloma cell lines against the NCATS MIPE library collection: MM1S_ATCC cell viability assay (AID 1918980). Also: nearly all actives have a fitted effect of over 45% in size. An outline of the steps:
as §4

Test [13] can be described thus: Quantitative High-Throughput drug screen in 47 multiple myeloma cell lines against the NCATS MIPE library collection: MM1R_ATCC cell viability assay (AID 1918981). Also: nearly all actives have a fitted effect of over 35% in size. An outline of the steps: as §4
Test [14] in a line: Quantitative High-Throughput drug screen in 47 multiple myeloma cell lines against the NCATS MIPE library collection: Karpas25_ECACC cell viability assay (AID 1918968; also: nearly all actives have a fitted effect of over 35% in size). An outline of the steps: as §2
Test [15] in a line: Quantitative High-Throughput drug screen in 47 multiple myeloma cell lines against the NCATS MIPE library collection: KMS27_JCRB cell viability assay (AID 1918970). Also: nearly all actives have a fitted effect of over 30% in size. An outline of the steps:
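CellTiter-Glo luminescence after 48 h drug exposure at 37 °C; 500 cells/well, 1536-well format, pin-tool compound addition; DMSO = 100%, media-only = 0% viability.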

Test [16] can be described thus: Quantitative High-Throughput drug screen in 47 multiple myeloma cell lines against the NCATS MIPE library collection: MOLP8_DSMZ cell viability assay (AID 1918977). Also: nearly all actives have a fitted effect of over 45% in size. In a few lines:
as §4

The nature of test [17]: Quantitative High-Throughput drug screen in 47 multiple myeloma cell lines against the NCATS MIPE library collection: LP1_DSMZ cell viability assay (AID 1918982). Also: nearly all actives have a fitted effect of over 35% in size. In a few lines: as §4
Test [18] is described as follows: Quantitative High-Throughput drug screen in 47 multiple myeloma cell lines against the NCATS MIPE library collection: JJN3_DSMZ cell viability assay (AID 1918966; also: nearly all actives have a fitted effect of over 50% in size). An outline of the steps: as §2
A short description of test [19]: Quantitative High-Throughput drug screen in 47 multiple myeloma cell lines against the NCATS MIPE library collection: H1112_PLB cell viability assay (AID 1918967; also: nearly all actives have a fitted effect of over 30% in size). In a few lines: as §2
The nature of test [20]: Quantitative High-Throughput drug screen in 47 multiple myeloma cell lines against the NCATS MIPE library collection: KMS21BM_JCRB cell viability assay (AID 1918974). The settings on record: ATP luminescence, 48 h; viability: at 45.8 µM (top of the series). In a few lines: as §2
Potency is read from the fitted curve at half-maximal effect.

For `CC(C)(C)NC(=O)[C@H]1CC[C@H]2[C@@H]3CC[C@H]4NC(=O)C=C[C@]4(C)[C@H]3CC[C@]12C`, the Potency is 1180 nM (active) in test [1]; 4180 nM (active) in test [2]; 833 nM (active) in test [4]; 20900 nM (active) in test [6]; 3320 nM (active) in test [7]; 2960 nM (active) in test [8]. In addition, the Potency in test [10] was 296 nM (active); in test [12], 264 nM (active); in test [13], 1320 nM (active). Besides, the Potency entry in test [3], in test [5], in test [9] and in [11] was “inactive” in each case.

As for `CCc1cc(C(N)=S)ccn1`, the Potency entry in test [1], in [2], in test [3], in test [14], in [15] and in test [5] was “inactive” each time. The Potency entry in [6], in test [16] and in [17] was “inactive” in each case.

With `CNS(=O)(=O)CCc1ccc2[nH]cc(C3CCN(C)CC3)c2c1`, the Potency in test [1] is 1180 nM (active); in [2], 2350 nM (active); in [4], 2090 nM (active); in test [18], 41.8 nM (active); in test [5], 2640 nM (active); in test [7], 935 nM (active). The Potency in [8] is 2960 nM (active); in [10] it was 332 nM (active); in test [12], 469 nM (active). For the same compound, the Potency entry in test [16] is “inactive”.

`CO[C@@]12[C@H](COC(N)=O)C3=C(C(=O)C(C)=C(N)C3=O)N1C[C@@H]1N[C@@H]12`: the Potency was 33200 nM (active) in test [1]; 26400 nM (active) in [2]; 20900 nM (active) in [4]; 26400 nM (active) in test [18]; 23500 nM (active) in test [19]; 23500 nM (active) in test [5]. For the same compound, the Potency is 23500 nM (active) in test [8]; 23500 nM (active) in test [9]; 23500 nM (active) in test [16]; 26400 nM (active) in test [10]; 264 nM (active) in [12]; 11800 nM (active) in [13].

For `CC1CC2C3CCC4=CC(=O)C=C[C@]4(C)[C@@]3(F)[C@@H](O)C[C@]2(C)[C@@]1(O)C(=O)CO` (some centres not stated), the Potency was 833 nM (active) in test [1]; 2.3 nM (active) in [3]; 26.4 nM (active) in test [9]; 935 nM (active) in test [16]; 52.6 nM (active) in [10]; 590 nM (active) in test [12]. The Potency entry in test [2], in test [19], in test [15] and in test [6] was “inactive” throughout.

Regarding `CCCc1nc(C)c2c(=O)[nH]c(-c3cc(S(=O)(=O)N4CCN(CC)CC4)ccc3OCC)nn12`, the Potency in test [1] was 9350 nM (active); in test [2], 9350 nM (active); in test [3], 5260 nM (active); in [4] it was 4180 nM (active); in [18], 4180 nM (active); in test [19], 10500 nM (active). In addition, the Potency in test [14] was 5260 nM (active); in test [15] it was 4690 nM (active); in [5], 5260 nM (active); in test [6], 2960 nM (active); in test [7], 11800 nM (active); in test [20], 3720 nM (active). For the same compound, the Potency is 6620 nM (active) in test [9]; 5260 nM (active) in [16]; 3720 nM (active) in test [10]; 4690 nM (active) in [11]; 4690 nM (active) in test [12]; 4180 nM (active) in [13]. In addition, the Potency in [17] is 4690 nM (active).

As to `CC(C)(C)C(=O)OCOP(=O)(COCCn1cnc2c(N)ncnc21)OCOC(=O)C(C)(C)C`, the Potency in test [1] was 935 nM (active); in [2] it was 2640 nM (active); in test [3], 2640 nM (active); in [4] it was 743 nM (active); in test [18], 526 nM (active); in test [14] it was 1660 nM (active). The Potency in test [15] is 469 nM (active); in test [5], 935 nM (active); in [7], 2640 nM (active); in test [9], 18700 nM (active); in [10] it was 209 nM (active); in test [12] it was 2090 nM (active). For the same compound, in test [17], the Potency was 16600 nM (active).

`O=NN(CCCl)C(=O)NC1CCCCC1`: the Potency entry in test [1], in test [2], in [3], in [19], in test [15] and in [5] was “inactive” each time. Further, the Potency entry in [6], in test [16], in [10], in test [11], in [12] and in test [17] was “inactive” in each case.

Regarding `O=C(N[C@H](CO)[C@H](O)c1ccc([N+](=O)[O-])cc1)C(Cl)Cl`, the Potency entry in test [1], in test [2], in [4], in test [18], in test [19] and in test [15] was “inactive” throughout. Besides, the Potency result in test [5], in [6], in test [8], in test [16], in [10] and in [11] was “inactive” each time. For the same compound, the Potency entry in test [12] and in test [17] was “inactive” each time.

As to `Nc1nc(=S)c2[nH]cnc2[nH]1`, the Potency was 4180 nM (active) in test [1]; 9350 nM (active) in test [2]; 469 nM (active) in [4]; 4690 nM (active) in test [18]; 14800 nM (active) in test [19]; 1480 nM (active) in [14]. Moreover, the Potency was 5900 nM (active) in test [5]; 1320 nM (active) in [7]; 3320 nM (active) in test [16]; 1320 nM (active) in test [10]; 3720 nM (active) in test [12]; 7430 nM (active) in [17]. Moreover, in test [15], the Potency result is “inactive”.

Turning to `O=c1cc(O)c(Cl)c[nH]1`, the Potency entry in test [1], in test [2], in test [19], in test [14], in test [16] and in [10] was “inactive” throughout. Also, the Potency entry in test [11] and in test [17] was “inactive” each time. Besides, the Potency was 6620 nM (active) in [3]; 1660 nM (active) in test [15]; 6620 nM (active) in [6]; 743 nM (active) in test [20]; 3720 nM (active) in test [12].

`NNC(=O)c1ccncc1`: the Potency entry in test [1], in test [2], in test [3], in [4], in test [14] and in test [15] was “inactive” each time. For the same compound, the Potency entry in test [5], in [6], in [7], in test [16], in [10] and in test [13] was “inactive” each time. Further, the Potency entry in test [17] is “inactive”.

Turning to `Nc1nc(F)nc2c1ncn2[C@@H]1O[C@H](CO)[C@@H](O)[C@@H]1O`, the Potency is 187 nM (active) in test [1]; 662 nM (active) in test [2]; 93.5 nM (active) in test [3]; 166 nM (active) in [4]; 235 nM (active) in test [18]; 662 nM (active) in test [15]. Further, the Potency is 209 nM (active) in test [5]; 235 nM (active) in [6]; 264 nM (active) in test [7]; 59 nM (active) in test [20]; 469 nM (active) in test [9]; 166 nM (active) in test [16]. Also, the Potency in test [10] was 209 nM (active); in test [12] it was 209 nM (active); in test [13] it was 166 nM (active); in test [17], 590 nM (active).
